Experimental findings from PubChem BioAssay (EPA / NIEHS) are described below.

A short description of test [1]: CCTE_Shafer_MEA_acute_AB: CCTE's Alamar Blue Assay for Cytotoxicity in the Neural Acute Assay, Shafer Lab (AID 2284069; active means hit-call score of the fitted dose curve at least 0.9, where 1 is the maximum;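 further: active compounds lower the viability signal compared with DMSO wells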). A digest of the protocol: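 Primary rat cortical neurons on MEA plates, exposed acutely after baseline recording on day 13 or 15 post-plating. Viability by CellTiter Blue resazurin reduction (1:6 reagent dilution), fluorescence 544/590 nm; loss of signal versus DMSO.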
On the technique in general: Resazurin is reduced to fluorescent resorufin, in cell work by metabolically active cells.

Test [2] can be described thus: CCTE_Shafer_MEA_acute_LDH: CCTE's Lactate Dehydrogenase Assay for Cytotoxicity in the Neural Acute Assay, Shafer Lab (AID 2284086; active means hit-call score of the fitted dose curve at least 0.9, where 1 is the maximum;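 further: active means LDH release rises above DMSO vehicle level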). Put shortly: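 Medium from rat cortical neuron MEA cultures sampled right after the 40 min compound-exposure recording; released LDH measured by absorbance at 490 nm. Analyzed as signal gain relative to DMSO.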
Test [3] can be described thus: UKN5_HCS_SBAD2_cell_viability: Viability Assessment in the University of Konstanz (UKN) Leist Lab Neurite Outgrowth Assay in human iPSC-derived immature Dorsal Root Ganglia Neurons (UKN5) (AID 2284056). A digest of the protocol: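 iPSC-derived immature peripheral neurons (SBAD2) seeded on Matrigel with CHIR99021, SU5402 and DAPT, dosed 1 h later for 24 h. Viability from Hoechst H-33342 and calcein-AM live staining, high-content imaging; bidirectional fit versus DMSO.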

A short description of test [4]: UKN5_HCS_SBAD2_neurite_outgrowth: University of Konstanz (UKN) Leist Lab Neurite Outgrowth Assay in human iPSC-derived immature Dorsal Root Ganglia Neurons (UKN5) (AID 2284070). The note with it: actives raise or lower the signal. Put shortly: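 SBAD2 iPSC-derived immature peripheral neurons on Matrigel, 100.000 cells/cm2, medium with CHIR99021 (1.5 uM), SU5402 (5 uM), DAPT (5 uM); compound added 1 h post-seeding for 24 h. Calcein-AM neurite area by high-content imaging; Hoechst H-33342 viability; bidirectional fit vs DMSO.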

Test [5] in a line: UKN2_HCS_IMR90_neural_migration: University of Konstanz (UKN) Leist Lab Neural Crest Cell Migration Assay in human induced IMR90 Pluripotent Stem Cells (UKN2) (AID 2284204). The note with it: actives raise or lower the signal. A digest of the protocol: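 iPSC-derived IMR90 neural crest cells seeded around stoppers on PLO/laminin/fibronectin; migration started in N2-S medium with EGF/FGF, compounds added after 24 h for 24 h. Migration into cell-free area imaged after calcein-AM/Hoechst staining; bidirectional fit versus DMSO.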

The nature of test [6]: UKN4_HCS_LUHMES_neurite_outgrowth: University of Konstanz (UKN) Leist Lab Neurite Outgrowth Assay in human LUHMES cells (UKN4) (AID 2284206). To be noted: actives raise or lower the signal. A digest of the protocol: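 Human LUHMES neuronal precursors, differentiated 2 days then replated without cAMP and GDNF, exposed to compounds for 24 h. Neurite area imaged by high-content microscopy after calcein-AM live staining; Hoechst H-33342 for viability; bidirectional fit versus DMSO.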

A short description of test [7]: CCTE_Shafer_MEA_dev_burst_duration_mean: CCTE's Neural Network Formation Assay for Mean Burst Duration, Shafer Lab (AID 2284045). A digest of the protocol:
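Primary rat cortical neurons on 48-well 16-electrode MEA plates, exposed from day 0 with renewal at DIV 5 and 9; spontaneous activity recorded on days 5, 7, 9, 12. Well-mean burst duration across bursting electrodes, collapsed as trapezoidal AUC; DMSO baseline.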

Test [8] is described as follows: CCTE_Shafer_MEA_dev_interburst_interval_mean: CCTE's Neural Network Formation Assay for Mean Interburst Interval, Shafer Lab (AID 2284046).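 Further: well-mean interburst interval of bursting electrodes as AUC over four recording days; curve fitted for decrease in interburst interval relative to DMSO.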 Put shortly:
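Recordings on days 5, 7, 9 and 12 give well-mean interburst interval across actively bursting electrodes, summarized as area under the curve. Cultures: rat cortical neurons, continuous exposure from day 0, compound renewed at feeds; decrease analyzed versus DMSO.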

Test [9] in a line: CCTE_Shafer_MEA_dev_inter_network_spike_interval_mean: CCTE's Neural Network Formation Assay for Mean Inter-network Spike Interval, Shafer Lab (AID 2284047). Put shortly:
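Primary rat cortical neurons on 16-electrode MEA wells, exposed from plating day 0 through DIV 12, compound renewed at DIV 5 and 9 media changes. Mean interval between network-spike peaks recorded DIV 5, 7, 9, 12; collapsed as trapezoidal AUC, fitted downward versus DMSO.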

A short description of test [10]: CCTE_Shafer_MEA_dev_network_spike_number: CCTE's Neural Network Formation Assay for Number of Network Spikes, Shafer Lab (AID 2284048).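 Further: synchronized bursts across electrodes counted on days 5 7 9 12 and integrated as AUC.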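 On AC50: fit as a loss of signal meaning fewer network spikes than DMSO.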 A digest of the protocol: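 Primary rat cortical neurons on PEI/laminin 48-well MEA plates, dosed from plating day 0 for 12 days, renewed at DIV 5 and 9. Network spike counts recorded DIV 5, 7, 9, 12, collapsed as trapezoidal AUC; DMSO baseline.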

Test [11] can be described thus: CCTE_Shafer_MEA_dev_network_spike_peak: CCTE's Neural Network Formation Assay for Mean Number of Electrodes in Network Spike, Shafer Lab (AID 2284049).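 On AC50: fitted for loss of signal meaning fewer electrodes in network spikes than DMSO.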 A digest of the protocol:
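Network-spike peak electrode count from recordings on days 5, 7, 9 and 12 was combined as trapezoidal area under the curve. Rat cortical cultures were treated continuously from plating, with compound renewed at each feed (DIV 5, 9); fits versus DMSO.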

Test [12] can be described thus: CCTE_Shafer_MEA_dev_spike_duration_mean: CCTE's Neural Network Formation Assay for Mean Spike Duration, Shafer Lab (AID 2284051).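 Further: mean network spike duration pooled as area under curve over DIV 5 to 12 recordings.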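 On AC50: potency for a decrease in mean network spike duration versus DMSO.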 A digest of the protocol: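 Primary rat cortical neurons on 16-electrode MEA wells (PEI-coated, laminin in plating drop), exposed from plating through DIV 12 with compound renewed at DIV 5 and 9. Mean network-spike duration recorded DIV 5, 7, 9, 12; trapezoidal AUC across days, DMSO baseline.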

A short description of test [13]: CCTE_Shafer_MEA_dev_network_spike_duration_std: CCTE's Neural Network Formation Assay for Standard Deviation of Network Spike Duration, Shafer Lab (AID 2284052).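 Further: area under curve of spike duration SD across recording days 5 to 12; hits are decreases in network spike duration SD versus DMSO vehicle.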 Put shortly: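 Primary rat cortical neurons on PEI-coated 16-electrode MEA wells, exposed from plating day 0 through day 12 with compound renewed at DIV 5 and 9. Network spike duration SD recorded on days 5, 7, 9, 12, collapsed as trapezoidal AUC; loss-of-signal fit versus DMSO.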

A short description of test [14]: CCTE_Shafer_MEA_dev_per_network_spike_spike_number_mean: CCTE's Neural Network Formation Assay for Mean Number of Spikes in a Network Spike, Shafer Lab (AID 2284053).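 On AC50: fitted as decrease in spikes per network spike relative to DMSO.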 A digest of the protocol:
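Primary rat cortical neurons on 48-well, 16-electrode MEA plates were exposed from plating to DIV 12, with dosing renewed on DIV 5 and 9. Spikes per network spike (0.05 s peak window) were recorded on DIV 5, 7, 9 and 12 and collapsed as trapezoidal AUC versus DMSO.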

Test [15] can be described thus: CCTE_Shafer_MEA_dev_per_network_spike_spike_percent: CCTE's Neural Network Formation Assay for Percent of Spikes in a Network Spike, Shafer Lab (AID 2284054). A digest of the protocol:
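Rat primary cortical neurons were grown on 48-well MEA plates (16 electrodes/well), exposed from plating day 0 through day 12, with treatment renewed on DIV 5 and 9. Percent of spikes within 0.05 s network-spike peaks was measured, summarised as AUC across days 5, 7, 9, 12.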

Test [16] is described as follows: CCTE_Shafer_MEA_dev_AB: CCTE's Alamar Blue Assay for Cytotoxicity in the Neural Network Formation Assay, Shafer Lab (AID 2284083; active means hit-call score of the fitted dose curve at least 0.9, where 1 is the maximum;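 further: twelve days of exposure from plating with re-dosing on DIV 5 and 9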). Put shortly: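 Primary rat cortical neurons on PEI-coated 48-well MEA plates, 1.5 x 10^5 cells/well in laminin drop; compound exposure from day 0 of plating for twelve days, renewed at medium changes on DIV 5 and 9. Viability read as resazurin reduction by fluorescence, relative to DMSO.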

Test [17] in a line: CCTE_Shafer_MEA_dev_correlation_coefficient_mean: CCTE's Neural Network Formation Assay for Mean Correlation Coefficient, Shafer Lab (AID 2284093).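 On AC50: well mean pairwise spike train correlation integrated as AUC over recording days 5 to 12; potency fitted for loss of correlation relative to DMSO vehicle wells.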 Put shortly: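 Spontaneous activity recorded on days 5, 7, 9 and 12 post-plating; pairwise spike correlations are averaged across active electrodes and collapsed to an area-under-curve. Rat cortical cultures are dosed from plating through 12 days, with compound renewed at media changes.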

Test [18] is described as follows: CCTE_Shafer_MEA_dev_LDH: CCTE's Lactate Dehydrogenase Assay for Cytotoxicity in the Neural Network Formation Assay, Shafer Lab (AID 2284068; active means hit-call score of the fitted dose curve at least 0.9, where 1 is the maximum;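 further: exposure for twelve days from plating with re-dosing on DIV 5 and 9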). Put shortly: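 Primary rat cortical neurons were plated on PEI/laminin MEA plates and exposed from day 0 for twelve days, with compound renewed at DIV 5 and 9. Cytotoxicity was determined by spectrophotometric LDH assay relative to DMSO.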

A further test has as its system DIO2 (gene 1734). The test is described as follows: CCTE_GLTED_hDIO2: CCTE's human Deiodinase 2 (DIO2) Inhibition Assay, Great Lakes Toxicology and Ecology Division (GLTED) Lab (AID 2284050; active means hit-call score of the fitted dose curve at least 0.9, where 1 is the maximum). Put shortly: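 Cell-free human DIO2 incubated 3 h with chemical; liberated iodide quantified by Sandell-Kolthoff absorbance. Triplicate plates; loss of signal fitted vs DMSO.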

Another test has as its system DIO3 (gene 1735). The experiment in a line: CCTE_GLTED_hDIO3: CCTE's human Deiodinase 3 (DIO3) Inhibition Assay, Great Lakes Toxicology and Ecology Division (GLTED) Lab (AID 2284055; active means hit-call score of the fitted dose curve at least 0.9, where 1 is the maximum;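 further: potency is for inhibition seen as loss of released iodide signal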). A digest of the protocol: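 Human DIO3 from an adenovirus expression system is incubated 3 h with test chemical. Released iodide is quantified by Sandell-Kolthoff absorbance, in triplicate plates. Loss of signal is fitted relative to DMSO.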

Structures are written as SMILES. Inconclusive results are not listed. Calls of active or inactive are those of the source. How the source made its calls, unless noted: active means hit-call score of the fitted dose curve at least 0.9, where 1 is the maximum; inactive means score below 0.9.

As to `CCCCOC(=O)COC(=O)c1ccccc1C(=O)OCCCC`, the compound was called inactive in test [1] and in test [2].

In the case of `OCCCCO`, the call in test [1] and in [2] was inactive.

With `CN(C)C(=S)S`, the call in test [1] was inactive.

Usually AC50 stands for the midpoint of the concentration-response curve, whichever way the signal moves. With `O=S1OC[C@@H]2[C@H](CO1)[C@]1(Cl)C(Cl)=C(Cl)[C@@]2(Cl)C1(Cl)Cl` (stereo partly specified), the compound was called inactive in test [3] and in test [4]. The AC50 in test [5] is 14.6 µM (active); in test [6], 18.6 µM (active).

For the compound `O=S(=O)(F)C(F)(F)C(F)(F)C(F)(F)C(F)(F)F`, the compound was called inactive in [7], in test [8], in test [9], in [10], in test [11] and in test [12]. Moreover, the result in test [13], in test [14], in test [15], in [16] and in test [17] was inactive.

Turning to `Clc1cccc(Cl)c1Cl`, in test [2], the outcome was inactive.

As to `CC1(C)[C@H](C(=O)O[C@H](C#N)c2cccc(Oc3ccccc3)c2)[C@@H]1/C=C(\Cl)C(F)(F)F`, the result in [7], in test [8], in [9] and in test [13] was inactive. For the same compound, the AC50 in [10] is 1.35 µM (active); in test [11], 8.95 µM (active); in [12], 12.9 µM (active); in test [14] it was 12.9 µM (active); in test [15] it was 3.67 µM (active); in test [18], 22.7 µM (active). The AC50 in test [16] was 12.9 µM (active); in test [17] it was 5.11 µM (active).

`Cc1cc(C(F)(C(F)(F)F)C(F)(F)F)ccc1NC(=O)c1cccc(I)c1C(=O)NC(C)(C)CS(C)(=O)=O`: the call in test [7], in test [9], in test [10], in test [13] and in test [2] was inactive. Further, the AC50 in test [8] is 6.7 µM (active); in [11], 18 µM (active); in [12], 11.3 µM (active); in test [14] it was 17.4 µM (active); in [15] it was 20.9 µM (active); in test [18], 11.3 µM (active). The AC50 in [16] was 4.32 µM (active); in test [17], 19.2 µM (active); in [6], 0.264 µM (active).

For `N#CCC#N`, the AC50 in the test on DIO2 (gene 1734) was 48.8 µM (active); with DIO3 (gene 1735) it was 58 µM (active).

On to `O=S1(=O)OC(c2cc(Br)c(O)c(Br)c2)(c2cc(Br)c(O)c(Br)c2)c2ccccc21`, for which the half-maximal activity concentration (AC50) in the test on DIO2 (gene 1734) was 36.4 µM (active); in the test on DIO3 (gene 1735), 13 µM (active).
